# Screening data as filed in PubChem BioAssay.
# FMDV antiviral = antivirals against foot and mouth disease virus; FMDV antiviral cell-based qHTS; Potency, µM (highest dose often 57.9 µM), without a hit: top-dose activity change, negative = inhibition, hits mostly inhibitors; actives 1.2% (n = 410,000); calls by dose curve; tested in HEK293T cells; further: read-out not given here; potency means the concentration at half of the fitted maximal effect; on the % scale 0 is the no-effect control and ±100 the full control effect; nearly all actives have a fitted effect of over 45% in size
# LASV entry inh = Lassa virus entry inhibition | actives 1.2% (n = 300,000) | Lassa virus pseudotype entry inhibition, cell reporter | Potency, µM (series often up to 37.9 µM), for inactives: at the top dose activity change, negative = inhibition, usual class: inhibitors; calls by dose curve; tested in HEK293 cells; further: potency means the concentration at half of the fitted maximal effect; on the % scale 0 is the no-effect control and ±100 the full control effect; nearly all actives have a fitted effect of over 50% in size
# Shiga toxin inh = Shiga toxin inhibition | Vero cells, Shiga toxin protein synthesis inhibition reporter | inhibition, % at 38.7 µM | actives 9.2% (n = 290,000) | AID 2315; in the data active means inhibition mostly above about 28%, no sharp cut-off; inactive means mostly below about 43%; further: 0% is about no effect
# Cycloheximide cs = counter-screen for Shiga toxin inhibitors: cycloheximide protein synthesis inhibition | cell reporter, cycloheximide protein synthesis inhibition counterscreen | max response, % | actives 12% (n = 300,000) | AID 2314; in the data active means max response mostly above about 13%, no sharp cut-off; inactive means mostly below about 14%; further: read at 38.3 µM for the half of the compounds with a filed dose; 0% is about no effect
# Marburg entry inh = Marburg virus entry inhibition | Marburg virus pseudotyped entry inhibition, cell reporter | Potency, µM (top dose mostly 37.8 µM), for the others: at the top dose activity change, negative = inhibition, hits mostly inhibitors | actives 1.8% (n = 300,000) | AID 540276; calls by dose curve; tested in HEK293 cells; further: potency means the concentration at half of the fitted maximal effect; on the % scale 0 is the no-effect control and ±100 the full control effect
# HCV inh = inhibitors of hepatitis C virus infection; Huh7.5.1 HCVcc-Cre infection, luciferase reporter, 44 h; actives 3.4% (n = 340,000); Potency, µM (titrated, usually from 41.8 µM), for inactives: at the top dose activity change, negative = inhibition, actives largely listed as inhibitors; active means well fitted inhibition curve with a large enough effect; inconclusive means small, poorly fitted or top-dose-only effect, or another doubt; inactive means no such curve, though single readings can be large or run the other way; further: potency means the concentration at half of the fitted maximal effect; on the % scale 0 is the no-effect control and ±100 the full control effect
#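 Compounds are dispensed onto cells plated 4 h earlier at 1,000 per well, with HCVcc-Cre virus (about 0.5 moi) added next. Following 44 h of culture, luminescent signal is measured for 15 sec after 15 min with substrate at room temperature.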
# * marks the source's active call; other numbers are inactive results; ? = inconclusive; . = no result given; + = active, no number; [ ] = remark or other dose. Most compounds without a hit are left out; they make up all but 13% or so of the library.
SMILES,FMDV antiviral,LASV entry inh,Shiga toxin inh,Cycloheximide cs,Marburg entry inh,HCV inh
Cc1ccc(N2C(=O)C(NC(=O)c3ccccc3F)(C(F)(F)F)C3=C2CC(C)(C)CC3=O)cc1 (stereo unspecified),-19%,?,-16,-5,6%,3%
Cc1ccc(NC(=O)C2C3C=CC4(O3)C2C(=O)N(CCN2CCOCC2)C4C(=O)NC2CCCCC2)cc1C (stereo unspecified),22%,13%[46.1 µM],-2,-11,-23%[46.1 µM],?
CCCOC(=O)CCNc1n[nH]c(=O)[nH]c1=O,-21%,12%,-6,2,?,-15%
O=C(Cc1ccc(Cl)cc1)Nc1ccccc1N1CCN(C(=O)c2ccccc2)CC1,35µM*,.,-1,1,.,?
CCN(CC)c1ccc2cc(NC(=O)CCC(=O)O)c(=O)oc2c1,.,?,-19,-6,1.8µM*,4%
O=C(c1ccccc1)c1ccc(N2CCNCC2)cc1,.,.,+,34*,2%,?
Cc1nc2ncnn2c(C)c1Cc1ccccc1Cl,-18%,.,-12,-5,.,-5%
Cc1cccc(N/C=C/C(=O)c2ccc(Cl)cc2)c1,44%,.,88*,35*,.,1%
N#Cc1nc(-c2ccc(COc3ccccc3)o2)oc1N1CCCCC1,-6%,-23%[46.1 µM],.,.,?,.
COc1ccc(C2C(C#N)=C(/N=C/N3CCN(C)CC3)OC3=C2C(=O)CC(C)(C)C3)cc1 (stereo unspecified),-9%,13%,14,-3,6%,-26%
CN(CC(=O)Nc1ccc(S(=O)(=O)N2CCCC2)cc1)Cc1c(F)cccc1Cl,?,?,5,11,5µM*,?
C=CCn1c(C)cc(C(=O)COC(=O)COc2ccccc2C#N)c1C,15%,6%,15,14,5%[46.1 µM],18%
O=C(NN(c1ccccc1)c1ccccc1)c1ccc([N+](=O)[O-])o1,0%,-17%[46.1 µM],24,27,?,?
CCOC(=O)CNC(=O)c1ccc(Cl)s1,0%,?,24,4,-5%[46.1 µM],1%
O=C(Nc1ccccn1)c1ccc2c(c1)OCO2,8%,-27%[46.1 µM],44*,36*,?,4%
CC(=O)COc1cccc2ccc(/C=C/c3ccc(Br)s3)nc12,-3%,.,36*,20,.,11µM*
Nc1ccc2nc(SCC(=O)Nc3ccc(N4CCOCC4)c(Cl)c3)sc2c1,-15%,-7%,22,21*,?,?
Cn1cc(/C=C/C(=O)c2ccccc2)c2ccccc21,-32%,?,74*,41*,?,?
O=C(N/N=C/c1ccc([N+](=O)[O-])s1)c1ccncc1,-30%,30%[46.1 µM],5,9,?,?
O=C(Nc1ccc(S(=O)(=O)NCC2CCCO2)cc1)c1ccc(Cl)cc1[N+](=O)[O-] (stereo unspecified),25%,6%[46.1 µM],-3,-2,?,25µM*
Cc1cc(C)n(C(=O)CNC(=O)c2cccc(F)c2)n1,34%,-8%[46.1 µM],3,-3,-13%[46.1 µM],16%
Cc1nc(C)c(C(=O)NCCC(c2ccccc2)c2ccccc2)o1,?,?,11,7,-8%[46.1 µM],10µM*
CCCn1nnc(NC(=O)c2ccc(-c3ccccc3)cc2)n1,.,-1%,100*,21*,-9%,?
CCOC(=O)C1=NN(c2ccc(C)cc2)C2(S1)SC(C(C)=O)=C(C)N2c1ccccc1 (stereo unspecified),-24%,?,-14,-3,?,14µM*
CCOC(=O)CNC(c1ccccc1)c1cc(Br)ccc1NC(=O)c1cccc(Cl)c1 (stereo unspecified),-11%,?,.,.,.,.
SMILES,FMDV antiviral,LASV entry inh,Shiga toxin inh,Cycloheximide cs,Marburg entry inh,HCV inh
Cc1ccc2nc(-c3ccc(S(=O)(=O)N4CCOCC4)cc3)cn2c1,.,.,39,24*,.,-12%
Cc1onc(-c2ccccc2)c1C(=O)O/N=C(\N)c1ccc([N+](=O)[O-])o1,?,.,-3,4,.,11µM*
CC(C)COc1ccc(C(=O)N/C(=C\c2cccc([N+](=O)[O-])c2)C(=O)O)cc1,4%,9%,-8,1,-7%[46.1 µM],9%
CCN1CCN(c2cc(C)c3cc(NC(=O)c4cccc(C(F)(F)F)c4)ccc3n2)CC1,-19%,1%[46.1 µM],.,.,?,.
COc1cccc(/C=C2\SC(=O)N(CC(=O)NCCCn3ccnc3)C2=O)c1,4%,15%[46.1 µM],29*,11,-2%[46.1 µM],7%
O=Nc1c(-c2cccc([N+](=O)[O-])c2)nc2ncccn12,.,.,-8,-1,.,.
Cc1ccc(-c2cc(C(=O)NC3=NCCS3)c3ccccc3n2)cc1C,15%,?,44,18*,-52%,?
Clc1ccc(-c2nn3c(C4COc5ccccc5O4)nnc3s2)cc1 (stereo unspecified),19%,6.5µM*,-4,20*,4%,3%
CC(=NNC(=O)c1cccs1)c1ccc2c(c1)OCCO2,60%,.,.,.,.,?
C=C1C(=O)O[C@H]2C1CC[C@@](C)(O)C13C=CC(C)(C21)C1(C3)C(=O)O[C@@H]2C3C(C)=CCC3[C@](C)(O)C[C@H](OC(C)=O)C21 (stereo partly specified),-24%,?,34*,12*,-45%,1%
O=C(O)C1C2C=CC(C2)C1C(=O)NCc1ccccc1F (stereo unspecified),11%,-7%[46.1 µM],-4,-1,7%[46.1 µM],12%
COc1ccc2c(C)cc(N3CCN(c4ccc(F)cc4)CC3)nc2c1,.,1%,-5,-3,?,-18%
[O-]/[N+](=C\c1ccc(F)cc1)c1ccccc1,.,5%,6,18*,?,16%
Cc1nn(-c2ccccc2)c(C)c1/C=N/NC(=O)c1cc(-c2cccs2)[nH]n1,?,?,-9,5,?,?
COC(=O)C1=C(C)NC(=O)NC1c1ccc(OCC(=O)N2CCCCC2)cc1 (stereo unspecified),-23%,3%,-6,-4,4%,22%
COc1ccc(C(C(=O)NC(C)(C)C)N(C(=O)CCC(=O)Nc2ccccn2)C2CCCCC2)cc1 (stereo unspecified),2%,-5%[46.1 µM],-4,-8,?,7%
Cc1ccc(NC(=O)CSc2nccn2Cc2ccccc2)cc1C,22%,?,99,48*,0%,-16%
COc1ccc2c(c1)C(c1ccc(N3CCOCC3)cc1)=NNC(c1cccnc1)=N2,-20%,17%,-16,2,-11%,1%
O=C1CN(C(=O)/C=C/c2ccc(Br)cc2)CCN1,23%,?,25,17*,17%,0%
C=CCn1c(C)cc(-c2csc(NC(=O)C3CCN(c4ncnc5sc(C)c(C)c45)CC3)n2)c1C,?,.,.,.,.,-19%
COc1ccc(/C=C/c2c([N+](=O)[O-])c(=O)n(C)c(=O)n2C)c(OC)c1,?,.,3,3,-5%[46.1 µM],11µM*
O=C(COc1ccc([N+](=O)[O-])cc1)NCCC1=CCCCC1,-21%,0%,15,0,21%,-5%
